{"source": "the supplement of paper PMC8728848", "test_in_all_cases": "glycan array binding signal (z-score within array); higher = stronger binding", "conditions_in_all_cases": "glycan notation: IUPAC condensed, linker removed", "key": {"Gal3S(b1-3)GalNAc": {"target": "Gal3S(b1-3)GalNAc", "method_in_brief": "(§1)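 Glycan array data came from 3228 arrays in the Consortium for Functional Glycomics database, and only arrays with an available protein sequence were kept. Glycan names were put into IUPAC-condensed notation, and columns mapping to the same glycan were averaged. The binding signal is a within-array Z-score, averaged across arrays of one protein sequence run at different concentrations or buffers and across linkers. A negative Z-score can be read as non-binding.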"}, "Gal3S6S(b1-4)GlcNAc6S": {"target": "Gal3S6S(b1-4)GlcNAc6S", "method_in_brief": "as §1"}, "Gal6S(b1-3)GlcNAc": {"target": "Gal6S(b1-3)GlcNAc", "method_in_brief": "as §1"}, "Gal6S(b1-4)Glc": {"target": "Gal6S(b1-4)Glc", "method_in_brief": "as §1"}, "[1]": {"target": "GalNAc(b1-3)Gal(a1-4)Gal(b1-4)GlcNAc(b1-3)Gal(b1-4)Glc", "method_in_brief": "as §1"}, "GalNAc(b1-4)GlcNAc": {"target": "GalNAc(b1-4)GlcNAc", "method_in_brief": "as §1"}, "GalNAc4S6S(b1-4)GlcNAc": {"target": "GalNAc4S6S(b1-4)GlcNAc", "method_in_brief": "as §1"}, "[2]": {"target": "GlcNAc(a1-4)Gal(b1-4)GlcNAc(b1-3)Gal(b1-4)[Fuc(a1-3)]GlcNAc(b1-3)Gal(b1-4)[Fuc(a1-3)]GlcNAc", "method_in_brief": "as §1"}, "[3]": {"target": "GlcNAc(b1-3)Gal(b1-4)GlcNAc(b1-6)[Gal(b1-3)]GalNAc", "method_in_brief": "as §1"}, "GlcNAc(b1-6)GalNAc": {"target": "GlcNAc(b1-6)GalNAc", "method_in_brief": "as §1"}, "Kdn(a2-6)Gal(b1-4)GlcNAc": {"target": "Kdn(a2-6)Gal(b1-4)GlcNAc", "method_in_brief": "as §1"}, "[4]": {"target": "Man(a1-2)Man(a1-2)Man(a1-6)[Man(a1-3)]Man", "method_in_brief": "as §1"}, "[5]": {"target": "Man(a1-3)[Man(a1-6)]Man(b1-4)GlcNAc(b1-4)[Fuc(a1-6)]GlcNAc", "method_in_brief": "as §1"}, "[6]": {"target": "Neu5Ac(a2-3)Gal(b1-3)GalNAc(b1-4)[Neu5Ac(a2-3)]Gal(b1-4)Glc", "method_in_brief": "as §1"}, "[7]": {"target": "Neu5Ac(a2-3)Gal(b1-3)]Neu5Ac(a2-3)Gal(b1-4)]GlcNAc", "method_in_brief": "as §1"}, "[8]": {"target": "Neu5Ac(a2-3)Gal(b1-4)GlcNAc(b1-2)Man(a1-3)[Neu5Ac(a2-3)Gal(b1-4)GlcNAc(b1-2)Man(a1-6)]Man(b1-4)GlcNAc(b1-4)GlcNAc", "method_in_brief": "as §1"}, "[9]": {"target": "Neu5Ac(a2-3)Gal(b1-4)GlcNAc(b1-3)Gal(b1-4)GlcNAc(b1-6)[Gal(b1-3)]GalNAc", "method_in_brief": "as §1"}, "[10]": {"target": "Neu5Ac(a2-3)Gal(b1-4)GlcNAc(b1-3)Gal(b1-4)[Fuc(a1-3)]GlcNAc", "method_in_brief": "as §1"}, "[11]": {"target": "Neu5Ac(a2-3)Gal(b1-4)GlcNAc(b1-6)[Gal(b1-3)]GalNAc", "method_in_brief": "as §1"}, "[12]": {"target": "Neu5Ac(a2-3)Gal(b1-4)[Fuc(a1-3)]GlcNAc(b1-3)GalNAc", "method_in_brief": "as §1"}, "Neu5Ac(a2-3)GalNAc": {"target": "Neu5Ac(a2-3)GalNAc", "method_in_brief": "as §1"}, "[13]": {"target": "Neu5Ac(a2-6)Gal(b1-4)GlcNAc(b1-2)Man(a1-6)[GlcNAc(b1-2)Man(a1-3)]Man(b1-4)GlcNAc(b1-4)GlcNAc", "method_in_brief": "as §1"}, "[14]": {"target": "Neu5Ac(a2-6)Gal(b1-4)GlcNAc(b1-2)[Neu5Ac(a2-6)Gal(b1-4)GlcNAc(b1-4)]Man(a1-3)[GlcNAc(b1-4)][Neu5Ac(a2-6)Gal(b1-4)GlcNAc(b1-4)Man(a1-6)]Man(b1-4)GlcNAc(b1-4)GlcNAc", "method_in_brief": "as §1"}, "[15]": {"target": "Neu5Ac(a2-6)Gal(b1-4)GlcNAc(b1-3)Gal(b1-4)GlcNAc(b1-6)[Gal(b1-3)]GalNAc", "method_in_brief": "as §1"}, "[16]": {"target": "Neu5Ac(a2-6)Gal(b1-4)GlcNAc(b1-3)[Neu5Ac(a2-6)Gal(b1-4)GlcNAc(b1-6)]GalNAc", "method_in_brief": "as §1"}, "[17]": {"target": "Neu5Ac(a2-6)Gal(b1-4)GlcNAc(b1-6)[Gal(b1-3)]GalNAc", "method_in_brief": "as §1"}, "[18]": {"target": "Neu5Ac(a2-8)Neu5Ac(a2-3)Gal(b1-3)GalNAc(b1-4)[Neu5Ac(a2-3)]Gal(b1-4)Glc", "method_in_brief": "as §1"}}, "note": "Only a selection was taken, and the strongest signals are over-represented in it overall.", "data": [{"binder": "Aap arpt (Staphylococcus epidermidis) (protein) NNEAPQMSSTLQAEEGSNAEAPQSEPTKAEEGGNAEAAQSEPTKAEEGGNAEAPQSEPTKAEEGGNAEAAQSEPTKTEEGSNVKAAQSEPTKAEEGSNAEAPQSEPTKTEEGSNAKAAQSEPTKAEEGGNAEAAQSEPTKTEEGSNAEAPQSEPTKAEEGGYAEAPQSEPTKTEEGGNAEAPNVPTIKA", "values": [{"measurement": "glycan array binding signal (z-score)", "setting": "Gal3S(b1-3)GalNAc", "value": 0.361}, {"measurement": "glycan array binding signal (z-score)", "setting": "Gal3S6S(b1-4)GlcNAc6S", "value": 1.02}, {"measurement": "glycan array binding signal (z-score)", "setting": "Gal6S(b1-3)GlcNAc", "value": -1.93}, {"measurement": "glycan array binding signal (z-score)", "setting": "Gal6S(b1-4)Glc", "value": -0.15}, {"measurement": "glycan array binding signal (z-score)", "setting": "[1]", "value": -0.809}, {"measurement": "glycan array binding signal (z-score)", "setting": "GalNAc(b1-4)GlcNAc", "value": -0.143}, {"measurement": "glycan array binding signal (z-score)", "setting": "GalNAc4S6S(b1-4)GlcNAc", "value": 1.06}, {"measurement": "glycan array binding signal (z-score)", "setting": "[2]", "value": 2.41}, {"measurement": "glycan array binding signal (z-score)", "setting": "[3]", "value": -0.695}, {"measurement": "glycan array binding signal (z-score)", "setting": "GlcNAc(b1-6)GalNAc", "value": 3.2}, {"measurement": "glycan array binding signal (z-score)", "setting": "Kdn(a2-6)Gal(b1-4)GlcNAc", "value": 2.33}, {"measurement": "glycan array binding signal (z-score)", "setting": "[4]", "value": -0.012}, {"measurement": "glycan array binding signal (z-score)", "setting": "[5]", "value": 1.13}, {"measurement": "glycan array binding signal (z-score)", "setting": "[6]", "value": -1.39}, {"measurement": "glycan array binding signal (z-score)", "setting": "[7]", "value": 2.21}, {"measurement": "glycan array binding signal (z-score)", "setting": "[8]", "value": 3}, {"measurement": "glycan array binding signal (z-score)", "setting": "[9]", "value": -0.491}, {"measurement": "glycan array binding signal (z-score)", "setting": "[10]", "value": -0.571}, {"measurement": "glycan array binding signal (z-score)", "setting": "[11]", "value": 0.944}, {"measurement": "glycan array binding signal (z-score)", "setting": "[12]", "value": 0.511}, {"measurement": "glycan array binding signal (z-score)", "setting": "Neu5Ac(a2-3)GalNAc", "value": -0.745}, {"measurement": "glycan array binding signal (z-score)", "setting": "[13]", "value": 2.64}, {"measurement": "glycan array binding signal (z-score)", "setting": "[14]", "value": -0.548}, {"measurement": "glycan array binding signal (z-score)", "setting": "[15]", "value": 0.045}, {"measurement": "glycan array binding signal (z-score)", "setting": "[16]", "value": -1.09}, {"measurement": "glycan array binding signal (z-score)", "setting": "[17]", "value": 0.173}, {"measurement": "glycan array binding signal (z-score)", "setting": "[18]", "value": -1.08}]}]}
